Cycloheximide cs – affects cycloheximide protein synthesis inhibition readout, counter-screen; max response, %; 300,000 compounds, 12% hits; cell reporter, cycloheximide protein synthesis inhibition counterscreen; AID 2314; in the data active means max response mostly above about 13%, no sharp cut-off; inactive means mostly below about 14%; further: read at 38.3 µM for the half of the compounds with a filed dose; 0% is about no effect
Shiga toxin inh – inhibitors of Shiga toxin in Vero cells | 290,000 compounds, 9.2% hits | inhibition, % at 38.7 µM | AID 2315 | Vero cells, Shiga toxin protein synthesis inhibition reporter; in the data active means inhibition mostly above about 28%, no sharp cut-off; inactive means mostly below about 43%; further: 0% is about no effect
Pf growth 48h – P. falciparum growth inhibition at 48 hours (one generation); P. falciparum luciferase growth in erythrocytes, 48 h; Potency, µM (series often up to 28.7 µM), without a hit: at the highest dose activity change, negative = inhibition, actives largely listed as inhibitors; 310,000 compounds, 5.9% hits; AID 504832; active means well fitted inhibition curve with a large enough effect; inconclusive means small, poorly fitted or top-dose-only effect, or another doubt; inactive means no such curve, though single readings can be large or run the other way; further: potency means the concentration at half of the fitted maximal effect; on the % scale 0 is the no-effect control and ±100 the full control effect
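Luciferase-expressing parasites in RBCs, 2% Hct / 0.1% parasitemia final; RPMI 1640 + 0.5% Albumax; 37 C, 5% CO2, one generation; luminescence read-out, lower signal = inhibition.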
Pf growth 96h – P. falciparum growth inhibition at 96 hours. P. falciparum luciferase reporter growth, 96 h. Potency, µM (series often up to 28.7 µM), for the others: top-dose activity change, negative = inhibition, usual class: inhibitors. 320,000 compounds, 6.9% hits. AID 504834; active means well fitted inhibition curve with a large enough effect; inconclusive means small, poorly fitted or top-dose-only effect, or another doubt; inactive means no such curve, though single readings can be large or run the other way; further: potency means the concentration at half of the fitted maximal effect; on the % scale 0 is the no-effect control and ±100 the full control effect
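Luminescence readout: decreased luciferase signal marks inhibited growth of reporter-expressing P. falciparum in infected red cells (2% hematocrit, 0.05% parasitemia final), exposed to compound two generations (96 h, 37 C, 5% CO2).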
NS1 inh – inhibitors of influenza NS1 protein function. Potency, µM (series often up to 46.1 µM), without a hit: top-dose activity, positive = more growth. 270,000 compounds, 0.4% hits; further: potency means the concentration at half of the fitted maximal effect; actives are rising curves; nearly all actives have a fitted effect of over 50% in size
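S. cerevisiae expressing influenza A NS1, grown in glucose, washed, then diluted 1:100 into pH 6.0 -URA galactose medium with 23 nl compound. Growth recovery read as OD600; NS1-free strain serves as control.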
SARS PLpro yeast – SARS-CoV PLP inhibition in yeast; 330,000 compounds, 0.19% hits; Potency, µM (series often up to 32.9 µM), without a hit: at the highest dose activity, positive = growth rescue, actives largely listed as activators; S. cerevisiae expressing SARS-CoV PLpro, growth rescue; further: potency means the concentration at half of the fitted maximal effect; 0% is about no effect; nearly all actives have a fitted effect of over 55% in size
Numbers without * were called inactive; i = inactive; ? = inconclusive; . = no result shown; [ ] = dose if it differs, or a comment. Sampled rows, rich in hits. Any-hit rate of the full collection: about 21%. Unless noted, the call rests on the fitted dose curve.

SMILES	Cycloheximide cs	Shiga toxin inh	Pf growth 48h	Pf growth 96h	NS1 inh	SARS PLpro yeast
Cc1ccc(S(=O)(=O)N2C(=O)CCC2C(N)=O)cc1 (stereo not given)	-2	-17	10%	?	4%	0%
COc1ccc(NC(=O)c2sc3ncn(CC(=O)N4CCN(c5ccccn5)CC4)c(=O)c3c2C)c(OC)c1	-2	-15	1%	24%	4%	1%
CC(=O)Nc1cccc(C(=O)NNC(=O)c2ccc(-n3cnnn3)cc2)c1	.	.	.	.	.	2%
CCOC(=O)C1=NOC(COc2ccccc2C=O)C1 (stereo not given)	7	-3	?	?	.	-2%
COc1ccc(C2=C/C(=C\c3ccc(OC(C)=O)cc3)C(=O)O2)cc1	40*	87*	0%	-5%	.	4%
O=C(Nc1nccs1)C1(c2ccc(Cl)cc2)CC1	0	14	?	?	6%	3%
O=C(Nc1nnc(CCc2ccccc2)s1)c1cccc(F)c1	16	-4	36%	20%	-30%	12%
Clc1ccc(Cc2noc(-c3cccs3)n2)cc1	53*	93*	151%	.	5%	11%
CC1(C)Cc2nc3nc(SCC(=O)NCCc4ccccc4)n(-c4ccccc4)c(=O)c3cc2CO1	8	-26	?	4.1µM*	2%	7%
N#Cc1cccc(-c2csc(N3CCC(C(N)=O)CC3)n2)c1	.	.	-7%	2%	.	.
COc1ccc(-c2cn(CC3CCCCC3)nn2)cc1	16*	17*	60%	202%	-16%	-4%
CCN(CC)c1ccc(/C=N/NC(=O)c2ccoc2C)c(O)c1	27*	93*	1.3µM*	?	1%	15%
Cc1ccc(S(=O)(=O)NCC2CCC(C(=O)NCc3cccs3)CC2)cc1 (stereo not given)	-3	-6	-1%	10µM*	.	-4%
COc1cc(Br)c(C(=O)c2nccc3cc(OC)c(OC)cc23)cc1OC	-4	-12	6.6µM*	8%	0%	1%
COc1c(N2CCN(C(=S)NCc3ccccc3)C(C)C2)c(F)cc2c(=O)c(C(=O)O)cn(C3CC3)c12 (stereo not given)	-4	-15	9.3µM*	2.9µM*	20%	0%
O=C(C1=C[C@@H](c2ccc(C(F)(F)F)cc2)C[C@@H](OCc2ccc(CO)cc2)O1)N1CCOCC1	-1	-13	?	?	6%	-1%
CC(C)n1nnnc1SCC(=O)c1ccc2c(c1)OCCO2	36*	42*	47%	194%	-6%	1%
CCCN1C(=O)/C(=C/c2ccco2)SC1=Nc1ccc(OC)cc1	7	-9	10µM*	?	10%	-3%
CCc1ccc(-c2ccc(SCC(=O)Nc3nnc(C)s3)nn2)cc1	21	80*	145%	53%	3%	0%
Cc1c(C(=O)O)c(-c2ccccc2)nn1-c1ccccc1	1	8	1%	2.9µM*	11%	2%
O=C(O)Cn1cc(/C=c2/sc3nc4ccccc4n3c2=O)c2ccccc21	37*	115*	269%	-13%	.	-3%
N#Cc1c(-c2ccccc2)c(-c2ccccc2)nn(CC(=O)NNC(=O)Nc2ccc(Cl)c(Cl)c2)c1=O	5	-28	4%	.	?	-3%
Nc1nc(Nc2ccc(Cl)cc2)nc2ccccc12	30*	27	.	?	-27%	-34%
CC(C)OCCCn1c(=N)c(C(N)=S)cc2c(=O)n3ccccc3nc21	-2	-23	.	13µM*	11%	6%
Nc1nc(Cl)nc2c1ncn2C1CC(O)C(CO)O1 (stereo not given)	.	.	7%	18%	.	.
SMILES	Cycloheximide cs	Shiga toxin inh	Pf growth 48h	Pf growth 96h	NS1 inh	SARS PLpro yeast
O=C(N/N=C/C1CC=CCC1)c1cc(Br)ccc1O (stereo not given)	31*	9	2%	33%	-26%	?
C=Cn1c(P(=S)(N2CCOCC2)N2CCOCC2)cc2c1CCCC2	-5	-9	12µM*	21%	0%	-5%
O=C(CN1CCC(n2nnc3cc(F)ccc32)CC1)Nc1ccccc1N1CCOCC1	-2	-27	1.7µM*	-17%	-40%	0%
COc1cc(OC)nc(Oc2ccc(N)c(C)c2)n1	9	-2	5%	-1%	1%	0%
CN(C)S(=O)(=O)c1cccc(C(=O)Nc2ccc(S(=O)(=O)N3CCCC3)cc2)c1	-2	-4	12µM*	?	5%	-1%
Brc1ccc(N=C(c2ccccc2)c2ccncc2)cc1	8	-2	8%	-3%	-2%	11%
Cc1c(C(=O)N2CCN(c3ccccn3)CC2)sc2ncnc(N3CCOCC3)c12	-2	-8	.	-27%	-3%	-7%
Cc1ccc(/C=N/N2CCN(Cc3ccccc3)CC2)s1	51*	70*	45%	46%	?	14%
CC1CCCC(NC(=O)c2ccc3c(c2)N(Cc2ccccc2)C(=O)CS3=O)C1C (stereo not given)	4	-5	17µM*	10µM*	24%	-9%
COc1ccc(OC)c(N(C)S(=O)(=O)c2cc3c(cc2C)NC(=O)CO3)c1	-2	4	?	0%	-1%	3%
COCCn1c(SCc2cccc([N+](=O)[O-])c2)nc2ccccc2c1=O	-6	-3	9.3µM*	?	-9%	-3%
CCOC(=O)c1ccc(NC(=O)CN(Cc2ccc(Cl)cc2)S(C)(=O)=O)cc1	-3	2	-14%	.	5%	-15%
CCCCN(C(=O)C1CCCC1)c1c(N)n(CC(C)C)c(=O)[nH]c1=O	.	.	26%	13%	.	4%
CCn1ccnc1CN(C)Cc1c(C(=O)N2CCCCCCC2)nc2ccc(Cl)cn12	-3	-30	?	?	14%	-3%
COc1cc(OC)c2c(-c3ccccc3)cc(=O)oc2c1C(CCN1CCN(c2ccccc2)CC1)c1ccc(N(C)C)cc1 (stereo not given)	-3	-3	5.2µM*	4.1µM*	-2%	-3%
O=C(OCC(=O)N1CCC(Cc2ccccc2)CC1)c1cc(Cl)ccc1O	.	.	3%	-30%	.	0%
Cc1cc(C)cc(NC(=S)N2CCC(NC(=O)c3ccco3)CC2)c1	-5	-20	-13%	-3%	14%	1%
C[N+](C)(C)CCCl	-11	-6	.	.	.	.
Cc1cc(=S)c2ccccc2[nH]1	-4	-8	8%	24%	-7%	-10%
C=CCOC(=O)C1=C(C)NC(SCC)=C(C#N)C1c1ccc(Cl)cc1 (stereo not given)	-5	-19	?	10µM*	0%	-29%
CCc1nc2cc(Cl)c(Cl)cc2[nH]1	11*	-16	20%	42%	-121%	-36%
CC(C)c1ccc(N(CC(=O)NC(C)(C)C)C(=O)CCC(=O)Nc2nccs2)cc1	-4	-7	-4%	?	?	1%
CC(C)/C=C/CN1CCN(CCCc2ccccc2)C(CCO)C1 (stereo not given)	-1	.	0%	?	-3%	-1%
COCCNc1nnc(SCC(=O)c2c[nH]c3ccccc23)s1	6	16	8.3µM*	?	12%	-4%
COc1cccc(C2C3=C(N=c4s/c(=C\c5ccc(OCC(=O)O)cc5)c(=O)n42)c2ccccc2CC3)c1 (stereo not given)	8	30	?	?	?	0%
O=C(NC1CCCCCCC1)c1cccc(Cl)c1	40*	64*	.	49%	-11%	-3%
COC(=O)c1ccc(/C=N/NC(=O)c2cccc(F)c2)cc1	61*	105*	?	-42%	6%	-10%
